Measured values reported in PubChem BioAssay (Tox21).
Results filed as inconclusive are left out. A number with no mark means an inactive call. Active and inactive are the calls of the source. Calls come from the whole dose curve; as a rule, active = well fitted cell-killing curve with a large enough effect in the repeat runs; inconclusive = weak or mixed curves, or effect the other way; inactive = flat fitted curve, though single readings scatter.

Assay: cAMP Responsive Elements (CRE) small molecule antagonists, cell-based qHTS assay: qHTS cell viability counter screen (AID 2060913); note: nearly all actives have a fitted effect of over 40% in size
Conditions: CRE-bla HEK293T viability, CellTiter-Glo luminescence, 5 h; series mostly up to 92.4 µM; viability change, negative = cytotoxic: at the top concentration
Method in brief: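 HEK293T CRE-bla, 2,000 cells/well, 18 h preincubation; cpd in DMSO + NKH477 0.25 uM final, 3 h 37 C/5% CO2; LiveBLAzer 2 h RT, then CellTiter-Glo 30 min RT, luminescence.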
% is set by controls: 0 for no effect and ±100 for the full control effect; potency is the fitted concentration of half-maximal effect.

Row | Compound | viability change, negative = cytotoxic | Potency
1 | CC(C)N1C(=O)c2ccccc2C1=O | -5.15% | –
2 | CN1CCC(=C2c3ccccc3C=Cc3ccccc32)CC1 | -7.49% [at 42.5 µM] | –
3 | Cc1ccc(Cl)cc1Cl | 1.71% | –
4 | CCOC(=O)Nc1ccc(NCc2ccc(F)cc2)nc1N | 1.86% [at 42.5 µM] | –
5 | O=C1O[C@H]([C@H](O)CO)C(O)=C1O | – | inactive
6 | CC(C)C(O)(c1ccc(OC(F)(F)F)cc1)c1cncnc1 (stereo not given) | 10.9% | –
7 | CCS(=O)(=O)c1ccc(OC)c(C(=O)OC)c1 | 1.74% [at 42.5 µM] | –
8 | CN(C)CCOC(c1ccc(Cl)cc1)c1ccccn1 (stereo not given) | -1.27% [at 42.5 µM] | –
9 | CCCCCCCC(=O)OC | – | inactive
10 | C[C@]12CCC(=O)C=C1CC[C@@H]1[C@@H]2[C@@H](O)C[C@@]2(C)[C@H]1CC[C@]2(O)C(=O)CO | – | inactive
11 | C[C@H]1O[C@@H](O[C@H]2[C@@H](O)C[C@H](O[C@H]3[C@@H](O)C[C@H](O[C@H]4CC[C@@]5(C)[C@H](CC[C@@H]6[C@@H]5C[C@@H](O)[C@]5(C)[C@@H](C7=CC(=O)OC7)CC[C@]65O)C4)O[C@@H]3C)O[C@@H]2C)C[C@H](O)[C@@H]1O | – | 0.0632 µM (active)
12 | O=C(O)c1cccc(O)c1 | -3.31% | –
13 | CC1CCCCN1CCCOC(=O)c1ccc(OC2CCCCC2)cc1 (stereo not given) | -12.6% [at 42.5 µM] | –
14 | CC(C)(O)c1ccc(CNC(=O)c2cccnc2Oc2ccc(F)cc2)cc1 | 0.0414% | –
15 | Cc1ccccc1OCC(=O)O | 7.55% | –
16 | CCC(=O)OCCc1ccccc1 | -6.32% | –
17 | CC(C)(C)c1ccc(O)c(C(C)(C)C)c1 | – | 48.6 µM (active)
18 | C/C=C/C=C/CO | 9.44% | –
19 | Clc1ccc2c(c1)C(N1CCNCC1)=Nc1ccccc1O2 | – | inactive
20 | CC(N)=O | -0.841% [at 240 µM] | –
